Eight molecules from PubChem BioAssay (NCATS) can be followed below.

Records with an inconclusive call do not appear. Entries that show only a call come without a potency. Activity calls are given as the source filed them. Calls come from the whole dose curve; as a rule, active = well fitted inhibition curve with a large enough effect; inconclusive = small, poorly fitted or top-dose-only effect; inactive = no such curve, though single readings can be large or run the other way.
Potency is the fitted concentration of half-maximal effect.

The assay has as its system Zika virus NS2B-NS3 protease (linked construct). Nature of the assay: Primary screen NINDS Rhodamine qHTS for Zika virus inhibitors (AID 1347160). Note: nearly all actives have a fitted effect of over 55% in size. As to conditions: purified NS2B-NS3 protease, Rhodamine110 substrate fluorescence; series mostly up to 57.1 µM. The method in brief: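 In 10 mM Tris-HCl pH 8.0 containing 0.01% Tween 20, linked NS2B-NS3 protease (25 nM final) is exposed to test compounds for 15 min. Cleavage of 1.5 microM Rhodamine110 substrate is tracked by fluorescence over 15 min.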
For orientation: qHTS replaces the single test concentration by a dilution series.
Turning to `C=C1C(=O)O[C@@H]2C3=C(C)CCC[C@]3(C)CC[C@@]12O`, the Potency entry was “inactive”. For `CC[C@@H]1C[C@]1(NC(=O)[C@@H]1C[C@@H]2CN1C(=O)[C@H](C(C)(C)C)NC(=O)OCC(C)(C)CCCCc1cccc3c1CN(C3)C(=O)O2)C(=O)NS(=O)(=O)C1CC1` the value was 22.4 µM (active).

With `NC(=O)c1cccc2[nH]c(-c3ccc(C4CCCN4)cc3F)nc12` (stereo not drawn), the Potency entry is “inactive”. For `COc1cc(-c2nc(N[C@H](CO)Cc3ccccc3)ccc2C(=O)NCCOc2ccccc2)cc(OC)c1OC` the value was “inactive”; for `N#Cc1ccc(COC[C@H]2O[C@@H](n3c(NCc4ccc(Cl)c(Cl)c4)nc4c(N)ncnc43)[C@H](O)[C@@H]2O)cc1`, “inactive”.

Take `Cc1nc(NC(=O)N2CCCC2C(N)=O)sc1-c1ccnc(C(C)(C)C(F)(F)F)c1` (stereo not drawn): the Potency result was “inactive”. The same measure for `CCOc1cn(-c2ccc(F)cc2C)nc1C(=O)Nc1ccc(Oc2ccnc3cc(OC)c(OC)cc23)c(F)c1`: “inactive”. With `Cc1nc(Nc2ccc(F)cc2)nc(N2CCc3ccccc3C2C)c1C` (stereo not drawn), the Potency result was “inactive”.
